PubChem BioAssay AID2444 (National Center for Advancing Translational Sciences (NCATS), 2010)
The other results are listed elsewhere or left out. Results filed as inconclusive are left out. Activity calls are given as the source filed them. Calls come from the whole dose curve.

What follows are molecules tested against Thyroid hormone receptor beta (Homo sapiens) (UniProt P10828) (assay: Protein Interaction Secondary Assay for Inhibitors of the Interaction of Thyroid Hormone Receptor and Steroid Receptor Coregulator 2, Alpha Screen). Details: AlphaScreen TRb LBD-SRC2 peptide binding, luminescence.
From the text: NIH Molecular Libraries Probe Production Network [MLPCN] NIH Chemical Genomics Center [NCGC] MLPCN Grant: DK058080 Assay Provider: R. Kip Guy, St. Jude Children's Research Hospital NCGC Assay Overview: Thyroid receptor (TR) regulates many homeostatic processes including basal metabolism, cardiovascular function, body weight, and lipid trafficking. TR modulators are potential therapeutics for obesity and hyperlipidemias but current thyroid analogs have undesirable side effects, particularly cardiac stimulation. To confirm that inhibitors specifically prevent the interaction of TR with the steroid receptor coregulator 2 (SRC2), an orthogonal TR-SRC2 interaction assay using Alpha Screen (PerkinElmer) was employed. […] Small molecule inhibitors that block the interaction of TR and SRC2 are detected by a decrease in chemiluminescence.
NCGC Assay Protocol Summary: Fifteen uL/well of 100 nM TRb and 100 nM SRC2-2-peg2-biotin in buffer (25 mM HEPES, 100 mM NaCl, 1 mM DTT, 0.1% BSA, 0.01% NP-40) was dispensed into white 384 well Optiplates (PerkinElmer). […] After 30 min incubation, 5 uL of streptavidin donor beads were added and after 90 min incubation, the plates were read by an Envision (Perkin Elmer) to detect luminescence of the donor and acceptor bead interaction (680 nm excitation and 520-620 nm emission).

Chain of Thyroid hormone receptor beta (Homo sapiens) (P10828 whole entry, looked up, the tested form may be a part): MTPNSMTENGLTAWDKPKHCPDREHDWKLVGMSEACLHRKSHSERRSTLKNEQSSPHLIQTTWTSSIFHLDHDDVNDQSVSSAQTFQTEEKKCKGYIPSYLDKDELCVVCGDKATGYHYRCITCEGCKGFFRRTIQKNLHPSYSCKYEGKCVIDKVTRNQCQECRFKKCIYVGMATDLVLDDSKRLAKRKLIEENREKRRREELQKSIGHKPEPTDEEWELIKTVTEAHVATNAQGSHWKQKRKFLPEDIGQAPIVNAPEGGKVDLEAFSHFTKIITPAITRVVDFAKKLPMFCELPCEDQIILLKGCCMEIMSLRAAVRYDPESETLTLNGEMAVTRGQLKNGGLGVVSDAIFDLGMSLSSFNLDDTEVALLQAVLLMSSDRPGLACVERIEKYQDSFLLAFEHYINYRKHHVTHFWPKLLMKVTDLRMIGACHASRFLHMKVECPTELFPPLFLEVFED

SMILES	outcome
O=C(COC(=O)c1cccc([N+](=O)[O-])c1)NC1C2CC3CC(C2)CC1C3 (stereo unspecified)	inactive
